Screening data deposited in PubChem BioAssay by National Center for Advancing Translational Sciences (NCATS).
Hits are enriched below; roughly 1.3% of the tested compounds scored in any of these assays.
Mito fusion act: qHTS Assay for Small Molecule Inhibitors of Mitochondrial Division or Activators of Mitochondrial Fusion; S. cerevisiae fusion-defective mutant growth rescue, CellTiterGlo 48 h; Potency, µM (series often up to 46.1 µM), for inactives: at the top dose growth rescue (activation), actives largely listed as activators; actives 0.23% (n = 320,000); AID 485298, 2010; further: potency means the concentration at half of the fitted maximal effect; % of control where 0% means no effect; nearly all actives have a fitted effect of over 45% in size
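Growth-rescue viability read-out: after 48 h at the non-permissive 37C in glycerol/ethanol YPEG, yeast mitochondrial fusion mutants are measured by CellTiterGlo luminescence; compounds (23 nl pinned per well) restoring growth score as division inhibitors or fusion activators.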
TCR act: Activators of T cell receptors: qHTS campaign; Potency, µM (doses to about 9.22 µM), for inactives: at the top dose activation of IL-2 secretion, hits mostly activators; primary human leukocytes, anti-CD3, IL-2 HTRF, 48 h; 330,000 tested, under 10 active; further: % of control where 0% means no effect
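Readout: HTRF IL-2, Eu-cryptate/d2 antibody pair, 320nm excitation, 665nm emission. Stimulus: a-CD3 beads, no co-stimulation. Cells: primary human leukocytes. Exposure: 48 hr with compound.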
p53 reactivation: qHTS assay for re-activators of p53 using a Luc reporter. H1299 p53-A138V BP100-luciferase reporter, luminescence, 24 h. Potency, µM (series often up to 92.2 µM), without a hit: at the highest dose activity change, positive = activation, actives largely listed as activators. actives 0.063% (n = 320,000). AID 504706, 2011; further: potency means the concentration at half of the fitted maximal effect; % of control where 0% means no effect; nearly all actives have a fitted effect of over 45% in size
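p53-null H1299 cells stably carrying temperature-sensitive p53-A138V and a BP100-luciferase reporter were pinned with compounds (4-point, 1:5 series) and held 24 hrs at 37 deg C. Luminescence was read 10 min after detection reagent.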
IL-2 act: qHTS of IL-2 Activators; IL-2 activation reporter assay, cell-based qHTS; stimulated with anti-CD3/CD4/CD28 beads; in transgenic mouse T cells; activation, % (series mostly up to about 46 µM); actives 0.065% (n = 360,000); AID 652025, 2013; in the data active means activation above about 50%; inconclusive means mostly about 30% to 49%; further: 0% is about no effect
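Readout is EGFP and DsRed signal by fluorescent plate cytometry after 18 h at 37 degrees C. Transgenic mouse T cells (750/well) received compound for 60 min before bead stimulation (anti-CD3, anti-CD4, anti-CD28); memory T cells served as non-tolerant control.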
BRCA1 expr up: qHTS Assay to Identify Small Molecule Activators of BRCA1 Expression | MCF7-BRCA1-FFLuc reporter, luminescence, 48 h; response scale: scaled: vehicle 0%, 10 µM genistein 100% | Potency, µM (highest dose often 46.1 µM), for inactives: at the top dose activation, actives largely listed as activators | actives 1.1% (n = 380,000); further: potency means the concentration at half of the fitted maximal effect; nearly all actives have a fitted effect of over 80% in size
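Luminescence from a BRCA1-driven firefly luciferase in MCF7 cells was read after 48 h compound exposure at 37 C. Data normalized against DMSO and a 10microM genistein activation control, then curve-fitted across the titration.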
An asterisk follows results filed as active; u = inconclusive; x = no result given; ! = not active in a repeat; [ ] = dose if it differs, or a comment. Unless noted, the call rests on the fitted dose curve; in most records, active means well fitted curve in the direction sought with a large enough effect; inconclusive means small, poorly fitted or top-dose-only effect, or another doubt; inactive means no such curve, though single readings can be large; an effect the other way counts as inactive or inconclusive.

SMILES | Mito fusion act | TCR act | p53 reactivation | IL-2 act | BRCA1 expr up
COc1cc2[nH]cc(C(=O)NCCc3ccccc3)c(=O)c2cc1OC | -2% | -6%[46.1 µM] | 5% | -2 | 4%
CC(=O)c1cnc(Nc2cccc(Cl)c2Cl)s1 | 2% | 1% | 1% | 1 | 10µM*
Cc1c(/C=C/C(=O)c2ccccc2)cnn1C | -3% | -1% | u | -1 | u
Cc1ccc2cc(NC(=O)c3ccccc3C)ccc2n1 | 2% | 0% | u | 1 | 7.1µM*
CCNC(=S)N/N=C(\C)c1ccc(N2CCOCC2)cc1 | -6% | -8%[46.1 µM] | -1% | -2 | 10%
Cn1nc(C(=O)Nc2nc3ccccc3[nH]2)ccc1=O | 8% | 1% | 21% | -2 | 7.9µM*
Cc1ccc(NC(=O)Nc2ccc3c(c2)OCO3)c(OC(F)F)c1 | -1% | -1% | 11% | -1 | 2.5µM*
c1ccc(CSc2nnc(Cc3ccccc3)o2)cc1 | 2% | -2% | 3% | 2 | 13µM*
COc1ccc(-c2cn3cccc(C)c3n2)cc1Br | 15% | -1%[46.1 µM] | u | 0 | 3.5µM*
C(/Oc1ccccc1)=C1\Nn2c(nnc2-c2cc(-c3ccccc3)n[nH]2)S1 | x | x | x | x | -11%
C=CCSc1nn2c(=O)c3ccccc3nc2s1 | 0% | x | 19% | 0 | 2.8µM*
CN1C(=O)CSc2ccc(NC(=O)Nc3ccccn3)cc21 | -1% | -1% | 0% | -2 | 4µM*
CN(C)c1ccc(N=Nc2ccnc3ccccc23)cc1 | x | x | x | x | 17%
COc1ccc(NC(=O)c2cn(-c3ccccc3)nc2-c2cc3ccccc3o2)cc1 | 2% | 4% | 2% | 0 | -3%
Cc1ccc(/C=C/C(=O)NCc2cccs2)c(C)c1 | 1% | 3% | 6% | -2 | 10µM*
Cc1cc(C(F)(F)F)c(C#N)c(N2CCOCC2)n1 | -3% | -3% | -17% | -1 | -1%
Cn1c2c(c3cnc4cc(Cl)ccc4c31)CN(Cc1ccc(Cl)cc1)CC2 | x | x | x | x | 11%
Cc1ccccc1Nc1nc2ccccc2s1 | 10% | -3%[46.1 µM] | u | -1 | 3.5µM*
O=C(NCc1ccc2c(c1)OCO2)Nc1ccc(F)cc1 | -2% | -1% | 22% | 0 | 10µM*
CN(C)c1ccc(N=Nc2ccc(S(=O)(=O)O)cc2)cc1 | x | x | x | x | 8%
CC(C)(C)c1ccc(OCC(=O)N2CCCCCC2)c(Br)c1 | 26% | -1% | 9% | 2 | 17%
O=C(Nc1nnc(-c2ccco2)o1)c1ccc2ccccc2c1 | 13µM* | -10%[46.1 µM] | u | 0 | -11%
C/C(=N\O)c1ccc2c3c([nH]c2c1)CCCC3 | 13% | 0% | u | 0 | 10µM*
Cc1sc(NC(=O)/C=C/c2ccco2)c(C(=O)O)c1C | 13% | 9% | 5% | 8 | 2.2µM*
C/C(=N\Nc1nnc2c3ccccc3n(C)c2n1)c1ccc(C)o1 | 7% | 2%[46.1 µM] | 5% | -2 | -6%
SMILES | Mito fusion act | TCR act | p53 reactivation | IL-2 act | BRCA1 expr up
Cc1ccc(C)c(NC(=O)C2CCN(c3cc(C)nc4c(-c5ccc(Cl)cc5)c(C)nn34)CC2)c1 | x | x | x | x | -4%
CC(=O)Cc1nsc(Nc2ccc(F)cc2)n1 | -1% | 4% | 22% | -3 | u
COc1cccc(OC)c1C(=O)Nc1cccc(-c2nc3cc(C)cc(C)c3o2)c1 | x | x | x | x | 18%
O=C(c1cc(COc2ccc(F)cc2F)on1)N1CCSCC1 | 12% | 0% | 6% | -1 | 7.9µM*
Cn1c(C(=O)NCCC2=CCCCC2)cc2c(=O)n3ccccc3nc21 | -11% | -7% | 18% | 2 | 11µM*
COc1ccc(C(=O)C2C(=O)C(=O)N(Cc3ccco3)C2c2cccs2)cc1 (stereo not given) | x | x | x | x | 15%
COc1ccccc1/C=C/c1nc2ccccc2[nH]1 | x | x | x | x | 0%
O=C(Cc1cnn(-c2ccccc2)c1)c1ccc(O)c(O)c1O | 3% | 2% | 26% | 0 | 5.6µM*
COc1ccc(OC)c(NC(=O)c2cnn(-c3ccc(C)cc3)c2C2CCNCC2)c1 | x | x | x | x | -2%
C/C(=N\OC(=O)c1ccc(F)cc1)c1sc(-c2ccccc2)nc1C | -1% | 3% | u | -4 | 2.8µM*
O=C(Cc1ccc(O)cc1)NC1CCCCCC1 | 9% | -2% | u | 0 | 3.5µM*
CCn1c2ccccc2c2cc(Nc3cc(C)nc4ncnn34)ccc21 | 16µM* | -3%[46.1 µM] | 6% | -3 | -82%
O=C(Nc1ccc2nsnc2c1)c1cccs1 | 2% | -4% | 9% | 2 | -9%
CCN(CC)CCNC(=O)c1cc2c(=O)n(C)c3cc(Cl)ccc3c2s1 | x | x | x | x | 7%
COc1ccc(C(=O)Nc2nc(-c3nnn(-c4ccc(C(C)C)cc4)c3C)ns2)cc1 | x | x | x | x | 0%
COc1ccc(C2CC(=O)N(CC(=O)Nc3ccc(C)c(Cl)c3)c3ccccc3S2)cc1OC (stereo not given) | x | x | x | x | -49%
O=C(C[N+]1(CCO)CCOCC1)c1cccc2ccccc12 | x | x | x | x | 22%
O=C(C1COc2ccccc2O1)N1CCc2ccccc21 (stereo not given) | 7% | x | 8% | 0 | 11µM*
Cc1cc2cc(OCc3ccccc3)ccc2n1C | -1% | -1% | 8% | -3 | u
COc1ccc2c(c1)C1=NN(/C(C)=C/C(C)=O)C(c3ccc(F)cc3)C1CC2 (stereo not given) | 9% | -5%[46.1 µM] | u | -4 | -8%
Cc1ccc(Cl)c(N/C=C/C(=O)c2ccccc2)c1 | -8% | x | 40µM* | 0 | 50%
CC(=O)Nc1ccc(NC(=O)Nc2cccc(Cl)c2)cc1 | -5% | 5% | 12% | 2 | u
Cc1ccc(-c2nnc(SC(C)C(=O)NCc3ccco3)n2C)cc1 (stereo not given) | x | x | x | x | 5%
O=C(O)c1cc2ccccc2c2cc(Br)ccc12 | 11µM* | -13% | 3% | 0 | -19%
O=C(c1ccc(OCC2CCCO2)cc1)N1CCc2ccccc2C1 (stereo not given) | 1% | 1% | -1% | -2 | 11µM*
SMILES | Mito fusion act | TCR act | p53 reactivation | IL-2 act | BRCA1 expr up
O=c1c2ccccc2nnn1COc1cccc2ccccc12 | -7% | -7% | 19% | 0 | 8.9µM*
C=Cc1ccc(Cn2c(C(=O)O)c(CNC3CCCCC3)c3ccc(OC)cc32)cc1 | x | x | x | x | -38%
O=C(Nc1ccc2nc3ccccc3nc2c1)c1ccc(Br)cc1 | 6% | 5%[46.1 µM] | 3% | 25 | u
COc1cccc(NC(=O)c2oc3ccccc3c2NC(C)=O)c1 | 2% | 4% | 25% | 0 | 3.5µM*
Cc1ccc(SCc2nc(-c3ccccc3)no2)cc1 | -3% | -3% | u | 1 | 79%
O=C(Nc1cccc2ccccc12)c1cnn2c1NC(=C1CC1)C=C2C(F)F | x | x | x | x | -20%
